From publication PMC11006913

Columns and labels:
HOXB6 [1] = molecular target: HOXB6 (Homo sapiens, UniProt P17509 132-218, K202E); test: PBM; 200 nM protein, PBS; conditions: dsDNA, one strand shown
HOXB6 [2] = molecular target: HOXB6 (Homo sapiens, UniProt P17509 132-218); test: PBM; 200 nM protein, PBS; conditions: dsDNA, one strand shown
Sequence of HOXB6 (Homo sapiens, UniProt P17509 132-218) (P17509 132-218): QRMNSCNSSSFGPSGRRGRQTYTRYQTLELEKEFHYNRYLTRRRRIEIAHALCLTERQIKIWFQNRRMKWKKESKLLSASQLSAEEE

Sequence of HOXB6 (Homo sapiens, UniProt P17509 132-218, K202E) (P17509 132-218 K202E): as the sequence (P17509 132-218) above, with K71E counted along it

Sequence	binding signal (HOXB6 [1])	binding signal (HOXB6 [2])
CCGACTCC	9.11 upbm affinity estimate (log intensity, higher = more binding, comparable within an allelic series)	9.01 upbm affinity estimate (log intensity, higher = more binding, comparable within an allelic series)
AAATGGTC	9.65 upbm affinity estimate (log intensity, higher = more binding, comparable within an allelic series)	10.6 upbm affinity estimate (log intensity, higher = more binding, comparable within an allelic series)
AATGGCTA	9.56 upbm affinity estimate (log intensity, higher = more binding, comparable within an allelic series)	10.8 upbm affinity estimate (log intensity, higher = more binding, comparable within an allelic series)
CTGCCTGC	9.03 upbm affinity estimate (log intensity, higher = more binding, comparable within an allelic series)	8.97 upbm affinity estimate (log intensity, higher = more binding, comparable within an allelic series)
AGTCGCCC	8.98 upbm affinity estimate (log intensity, higher = more binding, comparable within an allelic series)	9.09 upbm affinity estimate (log intensity, higher = more binding, comparable within an allelic series)
AATAGTTC	9.51 upbm affinity estimate (log intensity, higher = more binding, comparable within an allelic series)	10.1 upbm affinity estimate (log intensity, higher = more binding, comparable within an allelic series)
CGCAGGAG	9.14 upbm affinity estimate (log intensity, higher = more binding, comparable within an allelic series)	8.95 upbm affinity estimate (log intensity, higher = more binding, comparable within an allelic series)
GGTATTAC	9.66 upbm affinity estimate (log intensity, higher = more binding, comparable within an allelic series)	10.2 upbm affinity estimate (log intensity, higher = more binding, comparable within an allelic series)
AGGGAGGA	9.04 upbm affinity estimate (log intensity, higher = more binding, comparable within an allelic series)	9.03 upbm affinity estimate (log intensity, higher = more binding, comparable within an allelic series)
AGTTATTG	9.58 upbm affinity estimate (log intensity, higher = more binding, comparable within an allelic series)	10.6 upbm affinity estimate (log intensity, higher = more binding, comparable within an allelic series)
AAGGGACC	9.07 upbm affinity estimate (log intensity, higher = more binding, comparable within an allelic series)	8.97 upbm affinity estimate (log intensity, higher = more binding, comparable within an allelic series)
AAGTACGA	9.65 upbm affinity estimate (log intensity, higher = more binding, comparable within an allelic series)	10.3 upbm affinity estimate (log intensity, higher = more binding, comparable within an allelic series)
CGCACACC	9.16 upbm affinity estimate (log intensity, higher = more binding, comparable within an allelic series)	9.11 upbm affinity estimate (log intensity, higher = more binding, comparable within an allelic series)
CTCGGCTC	9.06 upbm affinity estimate (log intensity, higher = more binding, comparable within an allelic series)	8.95 upbm affinity estimate (log intensity, higher = more binding, comparable within an allelic series)
GGTTTTTA	9.65 upbm affinity estimate (log intensity, higher = more binding, comparable within an allelic series)	10.3 upbm affinity estimate (log intensity, higher = more binding, comparable within an allelic series)
CCCGGTAG	9.07 upbm affinity estimate (log intensity, higher = more binding, comparable within an allelic series)	9.12 upbm affinity estimate (log intensity, higher = more binding, comparable within an allelic series)
CCGGAGCG	9.07 upbm affinity estimate (log intensity, higher = more binding, comparable within an allelic series)	9.17 upbm affinity estimate (log intensity, higher = more binding, comparable within an allelic series)
AATTTCGG	9.51 upbm affinity estimate (log intensity, higher = more binding, comparable within an allelic series)	10.2 upbm affinity estimate (log intensity, higher = more binding, comparable within an allelic series)

Sequence	binding signal (HOXB6 [1])	binding signal (HOXB6 [2])
TAATGGAA	9.72 upbm affinity estimate (log intensity, higher = more binding, comparable within an allelic series)	10.8 upbm affinity estimate (log intensity, higher = more binding, comparable within an allelic series)
AAGGGAGC	9.01 upbm affinity estimate (log intensity, higher = more binding, comparable within an allelic series)	8.99 upbm affinity estimate (log intensity, higher = more binding, comparable within an allelic series)
ACGCCGCG	9.12 upbm affinity estimate (log intensity, higher = more binding, comparable within an allelic series)	9.15 upbm affinity estimate (log intensity, higher = more binding, comparable within an allelic series)
CTCCGAAG	9.06 upbm affinity estimate (log intensity, higher = more binding, comparable within an allelic series)	9.02 upbm affinity estimate (log intensity, higher = more binding, comparable within an allelic series)
CCAATTTC	9.48 upbm affinity estimate (log intensity, higher = more binding, comparable within an allelic series)	10.1 upbm affinity estimate (log intensity, higher = more binding, comparable within an allelic series)
AAATCGAC	9.47 upbm affinity estimate (log intensity, higher = more binding, comparable within an allelic series)	10.1 upbm affinity estimate (log intensity, higher = more binding, comparable within an allelic series)
GAGAGGGC	8.82 upbm affinity estimate (log intensity, higher = more binding, comparable within an allelic series)	8.79 upbm affinity estimate (log intensity, higher = more binding, comparable within an allelic series)
CCTCGGAC	9.1 upbm affinity estimate (log intensity, higher = more binding, comparable within an allelic series)	8.96 upbm affinity estimate (log intensity, higher = more binding, comparable within an allelic series)
TCTCATAA	9.55 upbm affinity estimate (log intensity, higher = more binding, comparable within an allelic series)	10.4 upbm affinity estimate (log intensity, higher = more binding, comparable within an allelic series)
GCTGGCTA	9.09 upbm affinity estimate (log intensity, higher = more binding, comparable within an allelic series)	9 upbm affinity estimate (log intensity, higher = more binding, comparable within an allelic series)
GCGCTCCC	9.05 upbm affinity estimate (log intensity, higher = more binding, comparable within an allelic series)	8.94 upbm affinity estimate (log intensity, higher = more binding, comparable within an allelic series)
CAACATAA	9.7 upbm affinity estimate (log intensity, higher = more binding, comparable within an allelic series)	10.4 upbm affinity estimate (log intensity, higher = more binding, comparable within an allelic series)
AGCCTAGG	9.04 upbm affinity estimate (log intensity, higher = more binding, comparable within an allelic series)	9.03 upbm affinity estimate (log intensity, higher = more binding, comparable within an allelic series)
CGCGTGCC	9.06 upbm affinity estimate (log intensity, higher = more binding, comparable within an allelic series)	9.06 upbm affinity estimate (log intensity, higher = more binding, comparable within an allelic series)
TGACTTAA	9.69 upbm affinity estimate (log intensity, higher = more binding, comparable within an allelic series)	10.5 upbm affinity estimate (log intensity, higher = more binding, comparable within an allelic series)
GGCTCGAC	9.13 upbm affinity estimate (log intensity, higher = more binding, comparable within an allelic series)	8.81 upbm affinity estimate (log intensity, higher = more binding, comparable within an allelic series)
AGCGAGGG	9.04 upbm affinity estimate (log intensity, higher = more binding, comparable within an allelic series)	8.99 upbm affinity estimate (log intensity, higher = more binding, comparable within an allelic series)
CGGTGTGC	9.02 upbm affinity estimate (log intensity, higher = more binding, comparable within an allelic series)	8.92 upbm affinity estimate (log intensity, higher = more binding, comparable within an allelic series)
